# Assay outcomes: PubChem, Corson Lab, School of Medicine, Indiana University
# FECH block = human FECH heme synthesis enzyme inhibition; P22830; purified FECH, Ni-mesoporphyrin absorbance 550 nm; calls only at 10 µM (by protocol); 20,000 compounds, 3.3% hits;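 active means enzyme reaction rate more than 3 SD below the solvent-only control wells on the same plate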;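 further: lower slope than DMSO wells means FECH inhibition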
# Target sequence (P22830 whole entry, looked up): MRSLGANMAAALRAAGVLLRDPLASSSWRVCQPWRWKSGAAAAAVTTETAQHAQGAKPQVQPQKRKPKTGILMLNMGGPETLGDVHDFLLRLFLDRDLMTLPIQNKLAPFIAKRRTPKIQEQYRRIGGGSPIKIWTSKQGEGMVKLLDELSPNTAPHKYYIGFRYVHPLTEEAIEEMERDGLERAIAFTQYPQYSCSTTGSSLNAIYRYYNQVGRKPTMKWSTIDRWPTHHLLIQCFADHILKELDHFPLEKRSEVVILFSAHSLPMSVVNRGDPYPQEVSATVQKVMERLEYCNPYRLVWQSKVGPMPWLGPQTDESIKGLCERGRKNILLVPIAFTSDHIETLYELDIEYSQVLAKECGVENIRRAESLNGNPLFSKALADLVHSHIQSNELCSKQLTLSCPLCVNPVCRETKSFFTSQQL
# * hit, by the source's call; i = inactive; + = active, no number. Many of the other results were omitted from the sample, so hits are more common in it than they were.
SMILES,FECH block
Cc1cccc(N2CCN(c3ncc(NS(=O)(=O)c4ccccc4C)cc3C(=O)O)CC2C)c1 (stereo not given),i
O=C(NCc1cn2c(n1)SCC2)c1ccc(C2CCCO2)s1 (stereo not given),i
CCC(C(=O)Nc1cccc(C(=O)NC(C)(C)C)c1C)n1cccn1 (stereo not given),i
CCN(CCO)c1nc(Nc2ccc(F)cc2)c2cnn(-c3ccccc3)c2n1,i
Cc1ccc(N2C(=O)N(Cc3cc(F)cc(F)c3)c3ccccc3S2(=O)=O)c(C)c1,+
CCCc1nc2nc(CC)[nH]n2c(=O)c1N,i
CCC(=O)Nc1nc2n(n1)C(c1ccc(F)cc1)C=C(c1ccc(C)cc1)N2 (stereo not given),i
Cc1cnc(CN(C)C(=O)C23CC4C[C@@](C)(C2)C[C@](C)(C4)C3)[nH]1,i
CCc1cc(CN(C)C(CC)C(=O)Nc2ccccc2)on1 (stereo not given),i
CC(C)C1CN(Cc2cc(-c3ccccn3)no2)CCCN1CC1CC1 (stereo not given),i
Cc1cccc2c(CCNC(=O)[C@H](N)c3ccccc3)c[nH]c12,i
COc1cc(NC(=O)N2CCC(n3cnc4cccnc43)CC2)cc(OC)c1OC,i
COc1cccc(-c2cc(N3CCN(C(=O)Nc4ccc(C)c(C)c4)CC3)ncn2)c1,i
Cc1nc2nc(-c3ccccc3)nn2c(Sc2ccccc2NC(=O)c2ccccc2C(F)(F)F)c1C,i
Cc1ccc(C2=CC(c3c(F)cccc3Cl)n3nc(NC(=O)c4ccc(Cl)cc4)nc3N2)cc1 (stereo not given),i
Cc1cc(C)n2nc(CN(C(=O)c3ccco3)c3ccc(F)cc3)nc2n1,+
COc1ccc(-c2cc3n(n2)CCC(=O)N3Cc2ccc(C(=O)Nc3ccccc3F)cc2)cc1,i
CN(CC(=O)c1ccc(O)cc1)C(=O)C[C@@H]1C[C@@H]2C=C[C@H]1C2,i
CCC1CCN(C(=O)c2cc(CN(C)CCc3ccccc3)on2)CC1,i
CCOc1ccccc1C(=O)Nc1ccccc1Sc1c(C)c(C)nc2ncnn12,i
Cc1ccsc1CCNC(=O)C1CCCN1c1nnc(N2CCCC2=O)s1 (stereo not given),i
Cc1ccc(Cl)cc1N1CCN(C(=O)c2nc3ccccc3n(C)c2=O)CC1,i
CCOc1ccccc1NCc1cc(=O)n2[nH]c(NCc3ccc(F)cc3)nc2n1,i
Cc1cc(C2CCCN2Cc2cc3cc4c(cc3[nH]c2=O)OCO4)on1 (stereo not given),i
O=C(CN1CCNCC1)N1CC[C@@H](c2ccc3c(c2)OCO3)[C@H](O)C1,i
SMILES,FECH block
CCn1c(=O)n(Cc2cccc(Cl)c2)c(=O)c2cnc(-c3ccc(OC)cc3)nc21,+
COc1ccccc1CNc1nc2nc(CNc3ccccc3OC)cc(=O)n2[nH]1,i
COCc1c(C(=O)NCc2nc3c(C)c(C)ccc3[nH]2)noc1C,i
Cc1cccc(NCc2cc(=O)n3[nH]c(NCc4ccccc4Cl)nc3n2)c1C,i
COc1c(F)cc(-c2c(-c3ccccc3)ncn2CCC(C)O)cc1F (stereo not given),i
O=C(Nc1nc2n(n1)C(c1ccccc1)C=C(c1ccc(Cl)cc1)N2)c1ccc(Cl)cc1 (stereo not given),i
C=CCn1cc(CNC(C)C2=CCCCC2)c(C)n1 (stereo not given),i
CCOc1ccc(NC(=O)CN2CCCN(Cc3ccc(F)cc3)S2(=O)=O)cc1,+
Cc1csc(-c2ccn(CC(=O)Nc3ccn(Cc4ccccc4)n3)n2)c1,i
CCOc1ccc(C(=O)NC2CC(=O)N(c3ccc(F)cc3)C2)cc1OCC (stereo not given),i
CC(C)Cc1cc(C(=O)NCc2csc(-c3cnccn3)n2)n(C)n1,i
Cc1ccc(S(=O)(=O)Nc2nc3n(n2)C(c2ccccc2)C=C(c2ccc(Cl)cc2)N3)cc1 (stereo not given),i
CCc1cc(Sc2ccc(NC(=O)Nc3ccc(Br)cc3)cc2)n2ncnc2n1,+
COc1ccc(-c2ccc[nH]c2=O)cn1,i
CCc1ncc(C(=O)NCC(c2cccnc2)N2CCCC2)cn1 (stereo not given),i
Cc1ccc(CNc2nc(Nc3ccc(F)cc3)c3cnn(-c4ccccc4)c3n2)cc1,i
Cc1nc2nc[nH]n2c(=O)c1NC(=O)NCc1ccc(F)cc1,i
CCCc1cc(=O)n2[nH]c(CNc3ccccc3OCC)nc2n1,i
c1cncc(-c2nccn2-c2ccc(OCc3ccco3)cc2)c1,i
Cc1ccc2[nH]cc(CN(C)Cc3ncccc3C)c2c1,i
COc1ccc(Nc2nc(NCC(C)O)nc3c2cnn3-c2ccccc2)cc1 (stereo not given),+
COC(=O)CN(c1nc2nc(C)c(Cl)c(C)n2n1)S(=O)(=O)c1ccc(Cl)cc1,i
CCCc1cc(Sc2ccc(NC(=O)Nc3ccc(Cl)cc3)cc2)n2ncnc2n1,i
COc1ccccc1C(=O)N(Cc1nc2nc(C)cc(C)n2n1)c1ccc(C)cc1,i
Cc1cc(C)n2nc(CC(=O)NC3CCN(Cc4ccccc4)C3)nc2n1 (stereo not given),i
SMILES,FECH block
CN1CCN(Cc2cc(=O)n3[nH]c(-c4ccc(C(C)(C)C)cc4)nc3n2)CC1,i
Cc1ccc(C2=CC(c3ccc(Cl)cc3)n3nc(NC(=O)c4ccccc4F)nc3N2)cc1 (stereo not given),i
c1cc(-c2nccn2-c2ccc3cn[nH]c3c2)ccn1,i
OCCOc1cccc(-c2nccn2-c2ccc(-n3cccn3)cc2)c1,i
Cn1c(CCc2cccc(NC(=O)C3CCN(S(=O)(=O)N4CCCC4)CC3)c2)nc2ccccc21,+
COc1ccc(Cn2c(CNS(=O)(=O)c3ccccc3)nc3cccnc32)cc1,+
COc1ncccc1-c1ccc2ncnc(NCCO)c2c1,i
Cc1cccc(N2CCN(C(=O)Cn3c(=O)c4cnc(-c5ccccc5)nc4n(C)c3=O)CC2C)c1 (stereo not given),i
COc1ccccc1CNC(=O)c1[nH]cnc1C(=O)NCc1ccc(C)o1,+
Cn1c(=O)c(C(=O)Nc2ccccc2Br)nc2ccccc21,i
CC(C)Cn1c(=O)n(CCCn2cccn2)c2cc(C(=O)O)cnc21,i
COc1ccc(C(=O)Nc2cc(C)nn2-c2ncnc3c2cnn3-c2cccc(Cl)c2)c(OC)c1,i
O=S(=O)(NCc1nc2cccnc2n1Cc1ccc(F)cc1)c1ccccc1,i
Cc1ccc(S(=O)(=O)Nc2cnc(N3CCOCC3)c(C(=O)O)c2)cc1C,i
CC(C)C(=O)Nc1nc2n(n1)C(c1ccc(Cl)cc1)C=C(c1ccc(Cl)cc1)N2 (stereo not given),i
CCn1c(=O)n(CCN(C)C)c(=O)c2cnc(-c3ccc(OC)cc3)nc21,i
CCc1ccc(NS(=O)(=O)c2ccc3c(c2)C(=O)NC3)cc1,i
CCCn1c(CNS(=O)(=O)c2ccc(CC(C)C)cc2)nc2cccnc21,+
Cc1ccc(CN2CCCN(CC(=O)NCCc3ccccc3)S2(=O)=O)cc1,i
COCCn1c(CNS(=O)(=O)c2ccc(CC(C)C)cc2)nc2cccnc21,+
Cc1nc2c(c(N3CCN(S(=O)(=O)N4CCCC4)CC3)n1)CCNC2,i
COc1ccc(NCc2cc(=O)n3[nH]c(NCc4ccc(F)cc4)nc3n2)cc1,i
CNC(=O)C1CCC(Cn2c(=O)c3sccc3n(CC(=O)NCCCOC)c2=O)CC1 (stereo not given),i
CNC(=O)c1ccc(Cn2c(=O)c3cc(OC)c(OC)cc3n(CC(=O)N3CCCCC3C)c2=O)cc1 (stereo not given),i
NC1(C(=O)NCc2ccc3nonc3c2)CC1,i
CCCNC(=O)C1CCN(c2ccc(-c3ccccc3)nn2)CC1,i
Cn1nc(C(=O)NCC2(O)CCNC2)c2c1CCCC2 (stereo not given),i
Cc1cc(C)cc(-n2c(CN3CCN(S(=O)(=O)c4cccc5nsnc45)CC3)nc3cccnc32)c1,+
